From PubChem
This is a sample that favours compounds with a hit; in the whole collection about 1.6% have one here.
KCNQ2 pot: KCNQ2 (rat) channel potentiation; CHO-K1 KCNQ2, FluxOR thallium flux fluorescence; stronger effect = higher value; B-score at 10 µM; 0.54% of 310,000 active; AID 2239;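 active = fluorescence ratio B-score at least 3 SD of library B-scores, with initial fluorescence B-score within 3 of them, cut at about 5.3 in these data; same plate scores as AID 2156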;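 also: B-score of peak minus minimum over baseline fluorescence ratio after K+ and Tl+ stimulus; positive B-score means potentiation of KCNQ2 with more thallium influx and brighter signal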
KCNQ2 block: KCNQ2 (rat) channel inhibition; O88943; 1.1% of 310,000 active; B-score at 10 µM; CHO-K1 KCNQ2, FluxOR thallium flux, 20 min; stronger effect = lower value; AID 2156;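 active = fluorescence ratio B-score at most minus 3 library SDs, with starting brightness B-score within 2 library SDs, cut at about -5.5 in these data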
KCNQ2 block conf: rat KCNQ2 channel inhibition, confirmatory screen; shares compounds with KCNQ2 block; KCNQ2-expressing cells, thallium flux; stronger effect = lower value; activity change, negative = inhibition, % at 10 µM; 57% of 1,000 active; AID 493025
KCNQ1 spec: selectivity of KCNQ2 inhibitors against human KCNQ1. 15% of 1,000 active. activity change, negative = inhibition, % at 10 µM. KCNQ1-expressing cells, FluxOR thallium flux fluorescence; stronger effect = lower value. shares compounds with KCNQ2 block;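 active = activity change at least 3 SD of negative controls below their mean in both duplicate wells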;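 also: CHO cells stably transfected with KCNQ1 and depolarized by potassium stimulus; peak minus minimum fluorescence over baseline after thallium addition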
CHO parental ctr: counter-screen for KCNQ2 inhibitors: effect in parental CHO cells; shares compounds with KCNQ2 block; thallium flux counter-screen; stronger effect = lower value; activity change, % at 10 µM; 14% of 1,000 active
KCNQ2 patch conf: rat KCNQ2 inhibition confirmed by electrophysiology; calls only at 10 µM; shares compounds with KCNQ2 block; 49% of 550 active; KCNQ2-expressing cells, automated patch clamp current
Each line names hits and unclear results; the compound was inactive in the other large screens (follow-up assays come after a bar, where shown). Unless noted, no rule for the calls is given here.

O=C1CC(NS(=O)(=O)c2ccc([N+](=O)[O-])cc2)CN1c1cccc(F)c1 (stereo not given)	none
O=C1C2C3CC(C(Br)C3Br)C2C(=O)N1c1nccs1 (stereo not given)	none
COc1ccc2nc(SCc3ccccc3C)nc(C)c2c1	none (no result: KCNQ2 pot)
CC(C)=CCN1CCN(Cc2cc(F)ccc2-n2nc(C)cc2C)CC1CCO (stereo not given)	none (no result: KCNQ2 pot)
CCOC(=O)c1c(-c2ccc(-c3ccccc3)cc2)csc1NC(=O)CNCCN(C)C	KCNQ2 block -8.8 | KCNQ2 block conf inactive | KCNQ1 spec inactive | CHO parental ctr inactive
CC1CC(C)CN(C(=O)C(Cc2ccccc2)NC(=O)c2ccccc2)C1 (stereo not given)	KCNQ2 block -7 | KCNQ2 block conf inactive | KCNQ1 spec inactive | CHO parental ctr inactive
COc1ccc(N2CCN(S(=O)(=O)c3c(C(=O)N4CCOCC4)c(C)n(C)c3C)CC2)cc1	none
O=[N+]([O-])c1ccccc1/C=N/Nc1nnc(-c2ccccc2)c(-c2ccccc2)n1	none (no result: KCNQ2 pot)
CC(C)C(c1nnnn1Cc1ccccc1)N(Cc1ccco1)Cc1cccs1 (stereo not given)	KCNQ2 block -9.03 | KCNQ2 block conf -43.5% | KCNQ1 spec -45.0% | CHO parental ctr -41.0% | KCNQ2 patch conf inactive
O=C(Nn1c(SCc2cccc([N+](=O)[O-])c2)nc2ccccc2c1=O)c1ccccc1	KCNQ2 block -8.9 | KCNQ2 block conf -38% | KCNQ1 spec -40% | CHO parental ctr -32% | KCNQ2 patch conf active
CCCn1nc(NC(C)=O)c2cc3cccc(C)c3nc21	none
COc1ccc(C(=O)OCCc2sc[n+](CC(=O)c3ccccc3)c2C)cc1	none
O=C(CCN1CCN(c2ccccc2F)CC1)c1ccc(Br)cc1	KCNQ2 block -8.5 | KCNQ2 block conf inactive | KCNQ1 spec inactive | CHO parental ctr inactive
c1ccc(Cn2nnnc2C(c2ccccc2)N2CCN(c3nc4ccccc4s3)CC2)cc1 (stereo not given)	KCNQ2 block -7.9 | KCNQ2 block conf -37% | KCNQ1 spec inactive | CHO parental ctr inactive | KCNQ2 patch conf inactive
CCN(CC)CCCNC1CCS(=O)(=O)C1 (stereo not given)	KCNQ2 block -6.71 | KCNQ2 block conf inactive | KCNQ1 spec inactive | CHO parental ctr inactive
O=C(Nc1nc(-c2ccccc2)cs1)C1CCCCN1S(=O)(=O)c1ccc(Cl)cc1 (stereo not given)	KCNQ2 block -8.93 | KCNQ2 block conf inactive | KCNQ1 spec inactive | CHO parental ctr inactive
CS(=O)(=O)c1ccc2nc(NC(=O)c3ccco3)sc2c1	none
COCCOC(=O)C1=C(C)NC(SCC(=O)NC(C)(C)C)=C(C#N)C1c1ccco1 (stereo not given)	none
O=C1CN(c2nc3nonc3nc2N2CCCCC2)CCN1	none
CC1CCN(c2oc(-c3ccccc3Cl)nc2C#N)CC1	none (no result: KCNQ2 pot)
CCC(C)n1c(SCC(=O)NC2CCS(=O)(=O)C2)nc2ccccc2c1=O (stereo not given)	none (no result: KCNQ2 pot)
CC1=C(C(=O)OCCCCCl)C(c2cc3c(cc2Br)OCO3)NC(=O)N1 (stereo not given)	none
COCCNC(=O)c1cn(C)c2ccc(S(=O)(=O)N3CCCCC3)cc2c1=O	none
O=Nc1c(O)n(Cc2cccc(Cl)c2)c2ccccc12	none (no result: KCNQ2 pot)
Cc1ccc(S(=O)(=O)n2nc(-c3ccc(Cl)cc3)nc2NCc2ccco2)cc1	KCNQ2 block -9.31 | KCNQ2 block conf inactive | KCNQ1 spec inactive | CHO parental ctr inactive
COc1cc(Cn2nnc3ccccc32)cc(Br)c1O	none
O=C(CCN1CCOCC1)c1ccc(Br)cc1	KCNQ2 block -7.4 | KCNQ2 block conf -47% | KCNQ1 spec -50% | CHO parental ctr -36% | KCNQ2 patch conf inactive
O=C(CN(c1ccc(F)cc1)S(=O)(=O)c1ccc2c(c1)OCCO2)NCc1ccccn1	none
CC(=O)NCCNC(=O)C1CCCCN1S(=O)(=O)c1ccccc1 (stereo not given)	none (no result: KCNQ2 pot)
COC(=O)C1CN(C(=O)COc2ccccc2C)c2ccccc2O1 (stereo not given)	none (no result: KCNQ2 pot)
CCN(Cc1ccccc1)C(c1ccc(C)cc1)c1nnnn1C(C)(C)CC (stereo not given)	KCNQ2 block -8.8 | KCNQ2 block conf -28% | KCNQ1 spec inactive | CHO parental ctr inactive | KCNQ2 patch conf inactive
CN(C)c1ccc(C(CNC(=O)COc2ccc(Cl)cc2)N2CCCC2)cc1 (stereo not given)	none (no result: KCNQ2 pot)
O=C(CCN1CCN(c2ccccc2)CC1)c1ccc(Br)cc1	KCNQ2 block -8.2 | KCNQ2 block conf -22% | KCNQ1 spec inactive | CHO parental ctr inactive | KCNQ2 patch conf inactive
NC(=S)N=Nc1c(O)n(CCCl)c2ccc(Br)cc12	none (no result: KCNQ2 pot)
CCC(C)[C@H]1COCCS(=O)(=O)N1Cc1ccccc1 (stereo not given in full)	none
Cc1ccc(C2=NOC(C)(c3nnc(Cc4ccccc4)o3)C2)cc1 (stereo not given)	none
COc1ccc(C(=O)NNC(=O)CSc2nnc(C3CC3)n2C)cc1	none (no result: KCNQ2 pot)
CC(=O)c1ccc(NC(=O)CSc2nnc3ccc(-c4ccccn4)nn23)cc1	none
Cc1cccc(N2CCN(C(=O)C(Cc3ccccc3)n3cccc3)CC2)c1C (stereo not given)	KCNQ2 block -13 | KCNQ2 block conf -43% | KCNQ1 spec -34% | CHO parental ctr -31% | KCNQ2 patch conf inactive
COC(=O)c1ccc2c(=O)n(Cc3ccc(C(=O)NCCCN4CCC(C)CC4)cc3)c(=S)[nH]c2c1	none
CCN(CC)CC(=O)Nc1sc(C)cc1C(=O)c1ccc(C)cc1	KCNQ2 block -6.69 | KCNQ2 block conf -23.0% | KCNQ1 spec inactive | CHO parental ctr inactive | KCNQ2 patch conf inactive
CCN(CCCn1c(SCC#N)nc2ccccc2c1=O)c1ccccc1	KCNQ2 block -8.8 | KCNQ2 block conf inactive | KCNQ1 spec inactive | CHO parental ctr inactive
O=C(CN(Cc1ccccc1)C(=O)CCC(=O)Nc1nccs1)NCc1ccc(F)cc1	none
COc1ccc(-n2nc([N+](=O)[O-])c(=NCCC3=CCCCC3)n2O)cc1	none (no result: KCNQ2 pot)
COc1ccc(C(=O)C(OC(=O)c2ccccc2)c2ccccc2)cc1 (stereo not given)	KCNQ2 block -7 | KCNQ2 block conf inactive | KCNQ1 spec inactive | CHO parental ctr inactive
CCOC(=O)CSc1nc2ccccc2c(=O)n1CC	none
COc1ccccc1C(=O)n1nc(-c2ccccc2)nc1NCc1ccco1	KCNQ2 block -8.66 | KCNQ2 block conf inactive | KCNQ1 spec inactive | CHO parental ctr inactive
COc1cc2c(cc1OC)C(COc1ccc([N+](=O)[O-])cc1)NCC2 (stereo not given)	none
COc1cccc(-c2nn(-c3ccccc3)cc2C(=O)O)c1	none
O=C(COc1ccccc1)NC1CCN(Cc2ccccc2)CC1	none (no result: KCNQ2 pot)
COC(=O)C1(C)NC(c2ccc(O)cc2)C2C(=O)N(c3ccc(C)cc3)C(=O)C21 (stereo not given)	none (no result: KCNQ2 pot)
CCN(CC)c1ccc(NC(=O)C2CCCC2)cc1	none
Cc1c(C(=O)c2ccccc2C(=O)O)sc2ccccc12	none (no result: KCNQ2 pot)
CS(=O)(=O)N(CC(=O)N1CCCC1)Cc1ccc(Cl)cc1	none
CCC(C)(C)NC(=O)C(c1ccc(OC)cc1)N(C(=O)CCC(=O)Nc1cc(C)on1)c1cc(OC)ccc1OC (stereo not given)	none (no result: KCNQ2 pot)
